According to paper PMC12864922, “TDP-43 directly inhibits mRNA accumulation in neurites through modulation of mRNA stability”:
In all, about 9,900 sequences were measured (“r (bound/input frequency ratio)”: median about 0.7, highest 2% from about 6.5 on). The sample as a whole holds a higher share of the highest values than the screen did.

B1: ENSMUSG00000042529.153|Kcnj12 (ssRNA)
RNA: GGGAGUUCUACAGUCCGACGAUCGCUUCGAUAUCCGCAUGCUAAUAGGAAACACCAGAGUGGGUGCUUCUUAGAAAAGGACACUCAGGAAAUUAGUAUGGGGUCUGGGUCCCACAUCCCCAGGAAGUGGGUCAGCCCCACGUCCCCCGCUGGACUCACAGCUUGAGUUGUGCCUUAGAGACUCUGGUUGUCUGGCUUCCGUCAUUUCUGGUUUUCUCAGACUUGUUUAAUCUUUCCCUACUGCCCUAAGUCCACUCAUGAAGCUCCCCAGGCCCUUCUGAGAUUGCAGAGGCUGCUUGCUCAUCUCUUGCGGUCGCACUAGUGUGGAAUUCUCGGGUGUCAAGG
B2: ENSMUSG00000058297.8|Spock2|203:207;211:224;233:244 (ssRNA)
RNA: GGGAGUUCUACAGUCCGACGAUCGCUUCGAUAUCCGCAUGCUAGGCCGAGGAGGAGGAGGGUGAGGCGGGUGAGGCAGAUGAUGGAGGCUACAUCUGGUAGAUAGCCCUCGACGGCCUCGGCAGGCCAGGGUGCCGACGGCCAGAAAGACAGGCCAGAAGAGACCUGGACAACAGCAGGCAACUUAGCAAAUGGAUCCGGAAGUCAGUGCGGAGGACCCUGGCUCCAGUGGGGGAGGACUGGGGACACACGCUACACACAUACACACAUAUGAGAACACACACAUACAUGUGAGAUGUGAGUGCUCUUGCGGUCGCACUAGUGUGGAAUUCUCGGGUGUCAAGG
B3: ENSMUSG00000058297.7|Spock2 (ssRNA)
RNA: GGGAGUUCUACAGUCCGACGAUCGCUUCGAUAUCCGCAUGCUAGGAGGAGGCCGAGGAGGAGGAGGGUGAGGCGGGUGAGGCAGAUGAUGGAGGCUACAUCUGGUAGAUAGCCCUCGACGGCCUCGGCAGGCCAGGGUGCCGACGGCCAGAAAGACAGGCCAGAAGAGACCUGGACAACAGCAGGCAACUUAGCAAAUGGAUCCGGAAGUCAGUGCGGAGGACCCUGGCUCCAGUGGGGGAGGACUGGGGAGUGUGGCUUGUGUGUAUGUGUGAUAUGAGAUGUGUGUGUAUGAUGUGAGAUGCUCUUGCGGUCGCACUAGUGUGGAAUUCUCGGGUGUCAAGG
B4: ENSMUSG00000058297.8|Spock2 (ssRNA)
RNA: GGGAGUUCUACAGUCCGACGAUCGCUUCGAUAUCCGCAUGCUAGGCCGAGGAGGAGGAGGGUGAGGCGGGUGAGGCAGAUGAUGGAGGCUACAUCUGGUAGAUAGCCCUCGACGGCCUCGGCAGGCCAGGGUGCCGACGGCCAGAAAGACAGGCCAGAAGAGACCUGGACAACAGCAGGCAACUUAGCAAAUGGAUCCGGAAGUCAGUGCGGAGGACCCUGGCUCCAGUGGGGGAGGACUGGGGAGUGUGGCUUGUGUGUAUGUGUGAUAUGAGAUGUGUGUGUAUGAUGUGAGAUGUGAGUGCUCUUGCGGUCGCACUAGUGUGGAAUUCUCGGGUGUCAAGG
B5: ENSMUSG00000058297.4|Spock2 (ssRNA)
RNA: GGGAGUUCUACAGUCCGACGAUCGCUUCGAUAUCCGCAUGCUAGGAGACAGAAGAGGCAGGGGAGGAGGCCGAGGAGGAGGAGGGUGAGGCGGGUGAGGCAGAUGAUGGAGGCUACAUCUGGUAGAUAGCCCUCGACGGCCUCGGCAGGCCAGGGUGCCGACGGCCAGAAAGACAGGCCAGAAGAGACCUGGACAACAGCAGGCAACUUAGCAAAUGGAUCCGGAAGUCAGUGCGGAGGACCCUGGCUCCAGUGGGGGAGGACUGGGGAGUGUGGCUUGUGUGUAUGUGUGAUAUGAGAUGUGCUCUUGCGGUCGCACUAGUGUGGAAUUCUCGGGUGUCAAGG
B6: ENSMUSG00000058297.1|Spock2 (ssRNA)
RNA: GGGAGUUCUACAGUCCGACGAUCGCUUCGAUAUCCGCAUGCUAGGAGGAUGAGGAAGAAAAGGAGACAGAAGAGGCAGGGGAGGAGGCCGAGGAGGAGGAGGGUGAGGCGGGUGAGGCAGAUGAUGGAGGCUACAUCUGGUAGAUAGCCCUCGACGGCCUCGGCAGGCCAGGGUGCCGACGGCCAGAAAGACAGGCCAGAAGAGACCUGGACAACAGCAGGCAACUUAGCAAAUGGAUCCGGAAGUCAGUGCGGAGGACCCUGGCUCCAGUGGGGGAGGACUGGGGAGUGUGGCUUGUGUGUACUCUUGCGGUCGCACUAGUGUGGAAUUCUCGGGUGUCAAGG
B7: ENSMUSG00000058297.9|Spock2|197:201;205:218;227:238;252:258 (ssRNA)
RNA: GGGAGUUCUACAGUCCGACGAUCGCUUCGAUAUCCGCAUGCUAGGAGGAGGAGGGUGAGGCGGGUGAGGCAGAUGAUGGAGGCUACAUCUGGUAGAUAGCCCUCGACGGCCUCGGCAGGCCAGGGUGCCGACGGCCAGAAAGACAGGCCAGAAGAGACCUGGACAACAGCAGGCAACUUAGCAAAUGGAUCCGGAAGUCAGUGCGGAGGACCCUGGCUCCAGUGGGGGAGGACUGGGGACACACGCUACACACAUACACACAUAUGAGAACACACACAUACAUGUGAGAUGUGACACACACAUCUCUUGCGGUCGCACUAGUGUGGAAUUCUCGGGUGUCAAGG
B8: ENSMUSG00000058297.9|Spock2 (ssRNA)
RNA: GGGAGUUCUACAGUCCGACGAUCGCUUCGAUAUCCGCAUGCUAGGAGGAGGAGGGUGAGGCGGGUGAGGCAGAUGAUGGAGGCUACAUCUGGUAGAUAGCCCUCGACGGCCUCGGCAGGCCAGGGUGCCGACGGCCAGAAAGACAGGCCAGAAGAGACCUGGACAACAGCAGGCAACUUAGCAAAUGGAUCCGGAAGUCAGUGCGGAGGACCCUGGCUCCAGUGGGGGAGGACUGGGGAGUGUGGCUUGUGUGUAUGUGUGAUAUGAGAUGUGUGUGUAUGAUGUGAGAUGUGAGUGUGUGAUCUCUUGCGGUCGCACUAGUGUGGAAUUCUCGGGUGUCAAGG
B9: ENSMUSG00000058297.10|Spock2 (ssRNA)
RNA: GGGAGUUCUACAGUCCGACGAUCGCUUCGAUAUCCGCAUGCUAGGAGGGUGAGGCGGGUGAGGCAGAUGAUGGAGGCUACAUCUGGUAGAUAGCCCUCGACGGCCUCGGCAGGCCAGGGUGCCGACGGCCAGAAAGACAGGCCAGAAGAGACCUGGACAACAGCAGGCAACUUAGCAAAUGGAUCCGGAAGUCAGUGCGGAGGACCCUGGCUCCAGUGGGGGAGGACUGGGGAGUGUGGCUUGUGUGUAUGUGUGAUAUGAGAUGUGUGUGUAUGAUGUGAGAUGUGAGUGUGUGAUGUGAGACUCUUGCGGUCGCACUAGUGUGGAAUUCUCGGGUGUCAAGG
B10: ENSMUSG00000058297.6|Spock2 (ssRNA)
RNA: GGGAGUUCUACAGUCCGACGAUCGCUUCGAUAUCCGCAUGCUAGGCAGGGGAGGAGGCCGAGGAGGAGGAGGGUGAGGCGGGUGAGGCAGAUGAUGGAGGCUACAUCUGGUAGAUAGCCCUCGACGGCCUCGGCAGGCCAGGGUGCCGACGGCCAGAAAGACAGGCCAGAAGAGACCUGGACAACAGCAGGCAACUUAGCAAAUGGAUCCGGAAGUCAGUGCGGAGGACCCUGGCUCCAGUGGGGGAGGACUGGGGAGUGUGGCUUGUGUGUAUGUGUGAUAUGAGAUGUGUGUGUAUGAUGUCUCUUGCGGUCGCACUAGUGUGGAAUUCUCGGGUGUCAAGG

Molecular target: TDP-43 (Homo sapiens, UniProt Q13148 1-414)
Sequence (Q13148 whole entry): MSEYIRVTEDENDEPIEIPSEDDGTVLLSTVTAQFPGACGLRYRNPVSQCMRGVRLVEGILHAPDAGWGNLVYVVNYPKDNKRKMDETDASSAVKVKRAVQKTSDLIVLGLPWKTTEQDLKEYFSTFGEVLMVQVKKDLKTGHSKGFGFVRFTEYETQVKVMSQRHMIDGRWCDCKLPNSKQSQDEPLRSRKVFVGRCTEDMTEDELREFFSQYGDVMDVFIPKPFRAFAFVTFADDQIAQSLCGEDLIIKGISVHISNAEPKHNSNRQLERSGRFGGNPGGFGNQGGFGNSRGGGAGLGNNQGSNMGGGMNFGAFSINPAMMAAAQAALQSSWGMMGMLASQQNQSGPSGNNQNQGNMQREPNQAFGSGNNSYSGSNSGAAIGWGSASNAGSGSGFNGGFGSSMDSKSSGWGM
Experiment: RNA Bind-n-Seq with designed 260-mer pool; 25 mM Tris-HCl, 150 mM KCl, 3 mM MgCl2, BSA (printed 500 mg/mL), 20 units/mL SUPERase IN; pH not stated; 500 nM RNA pool, 1 h, 4 C; TDP-43 5, 50, 500 nM; high values mean tight binding
Conditions: protein: recombinant; tags: SBP (GST cleaved off with PreScission; pGEX-GST-SBP)
Procedure, shortened: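 Streptavidin beads captured recombinant SBP-tagged TDP-43 at 5, 50 or 500 nM, and the beads were incubated for 1 h at 4 °C with 500 nM of an in vitro-transcribed pool of 260-nt 3′ UTR oligos in 25 mM Tris-HCl, 150 mM KCl, 3 mM MgCl2, BSA and SUPERase IN. After washing, bound RNA was eluted with biotin, reverse transcribed, PCR-amplified and sequenced. Binding is reported as R, the mapped-read-normalized abundance of each oligo in the bound sample divided by its abundance in the input. Two independent protein batches served as duplicates.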

Binder | binding signal
B1 | 0.587 R (bound/input frequency ratio)
B2 | 2.32 R (bound/input frequency ratio)
B3 | 5.88 R (bound/input frequency ratio)
B4 | 6.51 R (bound/input frequency ratio)
B5 | 6.81 R (bound/input frequency ratio)
B6 | 3.54 R (bound/input frequency ratio)
B7 | 2.81 R (bound/input frequency ratio)
B8 | 5.99 R (bound/input frequency ratio)
B9 | 6.91 R (bound/input frequency ratio)
B10 | 4.92 R (bound/input frequency ratio)
